# Most compounds without a hit are left out; they make up all but 3.4% or so of the library.
# FBW7 activator: FBW7 E3 ligase activators, primary screen, biochemical, AlphaScreen, human; F-box/WD repeat-containing protein 7 (Homo sapiens), Q969H0; AlphaScreen FBW7–phospho-cyclin E peptide binding, activator screen; normalized activity (activation), % at 26.1 µM; 650,000 compounds, 0.13% hits; AID 1259310, 2017; in the data active = normalized activity above about 1.9%;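 also: purified mutant Fbw7 with reduced substrate affinity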
# MITF inh: MITF inhibitors, primary screen, biochemical, AlphaScreen, human | Microphthalmia-associated transcription factor (Homo sapiens), O75030 | AlphaScreen MITF homodimerization, bead proximity signal | inhibition, % at 2.6 µM | 650,000 compounds, 0.91% hits | AID 1259374, 2018; in the data active = inhibition above about 50%;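 also: 0% = vehicle wells with protein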
# TEAD-YAP block: TEAD-YAP interaction inhibition, primary screen, TEAD-YAP interaction inhibitor project, luminescence, HEK-TIYL cells. inhibition, % at 9.12 µM. TEAD-Gal4/YAP UAS-luciferase luminescence. 640,000 compounds, 1.4% hits; in the data active = inhibition above about 32%;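 also: 0% = median of test compound wells and 100% = reference inhibitor wells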
# GPR151 activ: activators of human GPR151, primary screen, cell-based, PathHunter beta-arrestin, luminescence; G-protein coupled receptor 151 (Homo sapiens), Q8TDV0; PathHunter beta-arrestin GPR151 cells; activation, % at 11.2 µM; 650,000 compounds, 1% hits; in the data active = activation above about 4.9%;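 also: 0% = median of compound wells and 100% = cells with positive control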
# Target sequence (Q8TDV0 whole entry, looked up): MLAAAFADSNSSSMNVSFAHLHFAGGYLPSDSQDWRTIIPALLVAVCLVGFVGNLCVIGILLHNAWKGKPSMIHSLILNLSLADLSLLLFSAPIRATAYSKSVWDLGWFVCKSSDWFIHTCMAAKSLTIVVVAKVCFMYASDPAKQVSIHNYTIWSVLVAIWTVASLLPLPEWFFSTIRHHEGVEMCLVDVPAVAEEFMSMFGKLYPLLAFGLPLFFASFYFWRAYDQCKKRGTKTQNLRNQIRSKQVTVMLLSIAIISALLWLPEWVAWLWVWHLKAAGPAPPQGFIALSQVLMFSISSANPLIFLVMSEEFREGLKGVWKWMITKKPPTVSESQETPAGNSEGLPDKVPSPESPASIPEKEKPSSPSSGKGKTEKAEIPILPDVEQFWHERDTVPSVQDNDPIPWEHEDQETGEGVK
# MITF confirm: MITF inhibitors, retest of hits, confirmation, biochemical, AlphaScreen, triplicate; AlphaScreen MITF homodimerization, biotin/His-MITF beads; inhibition, % at 2.6 µM; shares compounds with MITF inh; AID 1259372, 2018; 4,700 compounds, 16% hits;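 active = inhibition above a cutoff derived from the DMSO control wells, cut at about 28% in these data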;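 also: 0% = MITF dimer wells with DMSO only; inhibitors lower the bead chemiluminescence by keeping MITF from dimerizing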
# AS interf ctr: AlphaScreen optical interference compounds, counter-screen for MITF inhibitor project, biochemical, triplicate | shares compounds with MITF inh | LysRS AlphaScreen counterscreen, signal interference | inhibition, % at 2.6 µM | 4,700 compounds, 7.6% hits | AID 1259376, 2018;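 active = inhibition above a cutoff derived from the DMSO control wells, cut at about 30% in these data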
# Active calls of the source: *; x = no result shown.
SMILES,FBW7 activator,MITF inh,TEAD-YAP block,GPR151 activ,MITF confirm,AS interf ctr
Cc1cc(OCCCNCCN)ccc1C(C)C,0,-2,-2,-2,x,x
Cc1ccc(CN2CCC(C(=O)NC(C)C)CC2)cc1,0,65*,8,-1,-5,-4
COC(=O)c1ccc2c(c1)N(C)C(=O)/C(=C/c1ccc(OC)cc1)S2,0,-14,-9,0,x,x
Fc1cccc(CN2CCC(N3CCN(c4ccccc4)CC3)CC2)c1,0,77*,-2,0,1,11
COc1cc2c(cc1NC(=O)c1ccccc1Cl)oc1ccccc12,0,-14,-41,0,x,x
CC(C)OCCCNC(CC(=O)Nc1cccc2ccccc12)C(=O)O (stereo not given),0,7,0,2,x,x
O=c1[nH]c(CN(CCO)Cc2nc3sccc3c(=O)[nH]2)nc2sccc12,0,78*,6,0,47*,100*
O=C(CN1CCN(C2CCCCC2)CC1)Nc1ccc(C(=O)N2CCOCC2)cc1,1,56*,-1,-1,10,13
OCCN1CCN(Cc2c3ccccc3cc3ccccc23)CC1,1,11,13,-1,x,x
Cc1cccc(CN2C(=O)CCC2CCNCCOc2ccccc2)c1 (stereo not given),0,-8,5,-1,x,x
Cn1c(C(=O)NCC2Cc3cc(-c4cnccn4)ccc3O2)cc2ccccc21 (stereo not given),0,-13,-18,2,x,x
O=C(NCC1Cc2cc(-c3cnccn3)ccc2O1)c1cccc(N2CCCC2=O)c1 (stereo not given),1,52*,5,-1,19,15
O=[N+]([O-])c1ccccc1CN1CCN(C2CCN(Cc3ccccc3)CC2)CC1,0,88*,3,-2,2,13
Cc1cnc(-c2c(C)noc2C)nc1NCCc1ccc(O)cc1,0,-6,-4,0,x,x
O=C1c2cccnc2C(=O)N1c1ccccc1F,0,57*,0,1,19,31*
COc1cccc(COCC(O)CN2CC3(C)CC2CC(C)(C)C3)c1 (stereo not given),0,68*,2,-1,11,10
O=C(c1ccccc1)N1CCN(C(=O)c2cc3c(s2)CCCCC3)CC1,0,8,2,-1,x,x
COC(=O)c1ccc(COC(=O)c2ccc(I)cc2)cc1,0,-1,-32,2,x,x
CC1CCN(CC(=O)N(C)C2(c3ccccc3Cl)CCCCC2=O)CC1 (stereo not given),0,90*,-10,2,-18,6
Cc1ccc(C(C)(C)C)c(OCCOCCN(C)C)c1,0,68*,0,-1,-3,-8
CCCCc1c(C)c(C#N)c2nc3ccccc3n2c1N1CCC(C)CC1,0,53*,-4,0,13,-7
C=CCN1C2=NCCCN2c2ccccc21,0,1,6,-1,x,x
NC1=NN=C(c2ccc3c(c2)OCCO3)CS1,0,1,-13,0,x,x
COc1ccc(/C=C/C(=O)Nc2ncc(Cc3ccccc3)s2)cc1,0,4,-2,0,x,x
Clc1ccc2nc(CSc3nnnn3-c3ccccc3)cn2c1,0,9,3,-2,x,x
SMILES,FBW7 activator,MITF inh,TEAD-YAP block,GPR151 activ,MITF confirm,AS interf ctr
Cc1cc(C)n(CCCNCC(O)COCc2cccs2)n1 (stereo not given),0,79*,11,1,12,14
c1ccc(CN2CCN(C3CCCCC3)CC2)nc1,1,60*,5,-2,12,10
CCOC(=O)c1sc(NC(=O)CN2CCCCC2C)c(C(=O)OCC)c1C (stereo not given),0,24,0,-1,x,x
CC1CCC(NC(=O)CC(C(=O)N2CCc3ccccc32)n2ccnc2)CC1 (stereo not given),0,14,0,-1,x,x
O=c1[nH]c(CNCCN2CCOCC2)nc2sc3c(c12)CCC3,-1,105*,2,-1,19,100*
CC1CCN(C2CCN(Cc3ccccc3F)CC2)CC1,0,64*,7,1,-2,0
